From PubChem BioAssay (NCI) come the findings set out here.

Test systems include SR leukemia; RPMI-8226 leukemia; OVCAR-8 ovarian; OVCAR-5 ovarian; OVCAR-4 ovarian; SK-OV-3 ovarian; IGROV1 ovarian; OVCAR-3 ovarian; HS 578T breast; NCI/ADR-RES ovarian; T-47D breast; BT-549 breast; MDA-MB-435 melanoma; SW-620 colon; MCF7 breast; HCT-116 colon; HCC-2998 colon; KM12 colon; MDA-MB-468 breast.
Holding throughout (assay): NCI-60 one-dose screen, 48 h (100 = growth as untreated, 0 = no growth, -100 = all killed)
Settings in all cases: 10 µM unless noted

The panel holds about 83,000 compounds, 20% with a hit somewhere; the sample as a whole holds those more often.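 Negative percent growth values reflect cell death: -40 means 40% of the cells present at the start died, and -100 means all died.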 A number with no mark means an inactive call. Active and inactive are the calls of the source. Rule for the calls: active = growth percent below 10; inactive = the rest.

As to `O=C1/C(=C/C2=Cc3ccccc3OC2)SC(=S)N1c1ccccc1F`, the growth was 91% in the test on SR leukemia; 85.7% in the test on RPMI-8226 leukemia; 110% with OVCAR-8 ovarian; 108% in the test on OVCAR-5 ovarian; 107% in the test on OVCAR-4 ovarian; 95.3% in the test on SK-OV-3 ovarian. In addition, the growth was 103% in the test with IGROV1 ovarian; 109% in the test on OVCAR-3 ovarian; 105% with HS 578T breast; 109% with NCI/ADR-RES ovarian; 95% in the test with T-47D breast; 77.8% in the test with BT-549 breast. Besides, the growth in the test with MDA-MB-435 melanoma was 108%; in the test with SW-620 colon, 112%; in the test on MCF7 breast, 78.4%; in the test on HCT-116 colon, 96.4%; with HCC-2998 colon, 109%; in the test on KM12 colon it was 102%. Also, in the test on MDA-MB-468 breast, the growth was 99%.
Take `CC(=O)Nc1ccc(-n2cnc3cc(-c4ccc(O)cc4)ccc32)cc1C(F)(F)F`: the growth with SR leukemia is 16.3%; in the test with RPMI-8226 leukemia, 16.6%; in the test with OVCAR-8 ovarian, 16.1%; in the test with OVCAR-5 ovarian, 37.9%; in the test with OVCAR-4 ovarian it was 40.8%; in the test with SK-OV-3 ovarian, 56.3%. Further, the growth in the test with IGROV1 ovarian is 35.1%; in the test on OVCAR-3 ovarian it was 24.7%; in the test on HS 578T breast, 0.862% (active); in the test with NCI/ADR-RES ovarian, 16.3%; in the test on T-47D breast, 20.5%; with BT-549 breast, 32.5%. The growth in the test on MDA-MB-435 melanoma is 3.5% (active); in the test on SW-620 colon, 22.3%; in the test on MCF7 breast, 18.4%; in the test with HCT-116 colon, 31%; in the test on HCC-2998 colon it was 33.9%; in the test on KM12 colon, 3.46% (active). In addition, the growth in the test on MDA-MB-468 breast is 8.18% (active).
Turning to `CCCSc1nc(NCCc2c[nH]c3ccccc23)c(C#N)c(-c2ccccc2)n1`, the growth with SR leukemia was 8.87% (active); in the test on RPMI-8226 leukemia, 44.5%; in the test on OVCAR-8 ovarian, 82.1%; with OVCAR-5 ovarian it was 91.8%; in the test with OVCAR-4 ovarian, 82.1%; in the test on SK-OV-3 ovarian, 91%. Also, the growth in the test on IGROV1 ovarian was 100%; in the test with OVCAR-3 ovarian, 100%; in the test on HS 578T breast it was 66.8%; in the test on NCI/ADR-RES ovarian it was 69%; with T-47D breast, 16.1%; in the test with BT-549 breast it was 89.3%. Also, the growth in the test with MDA-MB-435 melanoma is 83.4%; with SW-620 colon it was 56.9%; in the test on MCF7 breast it was 24.9%; in the test on HCT-116 colon it was 32%; in the test on HCC-2998 colon, 59.9%; in the test with KM12 colon, 42.1%. Besides, the growth in the test with MDA-MB-468 breast was 53.8%.
With `CC1[C@H]2[C@H](C[C@H]3[C@@H]4CC=C5c6sc(Nc7ccccc7F)nc6CC[C@]5(C)[C@H]4CC[C@@]32C)O[C@]12CC[C@@H](C)CO2` (some centres undefined), the growth with SR leukemia is 4.49% (active); in the test with RPMI-8226 leukemia, -16.2% (active); in the test with OVCAR-8 ovarian, -83.4% (active); in the test on OVCAR-5 ovarian, -67.1% (active); with OVCAR-4 ovarian it was -42.9% (active); in the test with SK-OV-3 ovarian, -19.5% (active). Further, the growth is -37.6% (active) in the test on IGROV1 ovarian; -74.3% (active) in the test with OVCAR-3 ovarian; -16.1% (active) with HS 578T breast; -33.9% (active) in the test with NCI/ADR-RES ovarian; -60.2% (active) in the test with T-47D breast; 55.2% with BT-549 breast. Further, the growth in the test with MDA-MB-435 melanoma is -83.5% (active); with SW-620 colon it was -75.4% (active); in the test with MCF7 breast it was -66.8% (active); in the test with HCT-116 colon it was -94.3% (active); in the test on HCC-2998 colon it was -82.1% (active); in the test with KM12 colon, -90.7% (active). In addition, the growth with MDA-MB-468 breast is -63.1% (active).
For the compound `COc1ccc(NC(=O)Cn2c(O)c(N=Nc3ccc(S(N)(=O)=O)cc3)c3ccccc32)cc1`, the growth in the test with SR leukemia was 83.8%; with RPMI-8226 leukemia, 71.6%; with OVCAR-8 ovarian, 24.5%; with OVCAR-5 ovarian, 65.9%; in the test on OVCAR-4 ovarian, 82.2%; in the test on SK-OV-3 ovarian, 30.3%. Moreover, the growth with IGROV1 ovarian was 34.4%; in the test on OVCAR-3 ovarian, 50.7%; in the test with HS 578T breast, 80.7%; with NCI/ADR-RES ovarian it was 93.8%; with T-47D breast it was 66.5%; in the test on BT-549 breast it was 15.8%. Besides, the growth is 53% in the test with MDA-MB-435 melanoma; 25.2% with SW-620 colon; 31.2% with MCF7 breast; 3.37% (active) in the test on HCT-116 colon; 18% in the test on HCC-2998 colon; 26.3% in the test with KM12 colon. In the test with MDA-MB-468 breast, the growth was 22.3%.
Turning to `N/C(=N\c1nc2ccccc2s1)NC(=O)Nc1ccc(Cl)cc1Cl`, the growth in the test on SR leukemia is 5.8% (active); in the test with RPMI-8226 leukemia it was -1.62% (active); in the test on OVCAR-8 ovarian, -79.3% (active); in the test with OVCAR-5 ovarian, -73.2% (active); in the test on OVCAR-4 ovarian, -87.7% (active); in the test on SK-OV-3 ovarian it was -91.5% (active). Further, the growth with IGROV1 ovarian was -68.5% (active); in the test with OVCAR-3 ovarian, -95.5% (active); in the test with HS 578T breast, -26.7% (active); in the test with NCI/ADR-RES ovarian it was -84.8% (active); in the test with T-47D breast it was -10.7% (active); in the test with BT-549 breast, -17.6% (active). Moreover, the growth in the test with MDA-MB-435 melanoma is -97.3% (active); with SW-620 colon, -67.9% (active); in the test on MCF7 breast, -4.93% (active); with HCT-116 colon it was -79.6% (active); with HCC-2998 colon it was -25.4% (active); in the test on KM12 colon it was -64.4% (active). In the test on MDA-MB-468 breast, the growth was -48.6% (active).
